Experimental data taken from the supplement of paper PMC10037445.
In all, about 2,900 compounds were measured (“NF-kB SEAP reporter activity, fold change vs agonist alone”: median about 0.99, highest 2% from about 2.6 on). Only a selection was taken, and the highest values are over-represented in it overall.

Tests used:
RAW-Dual [1] = test: NF-kB SEAP reporter activity, fold change vs agonist alone; cytotoxicity flag (confluency mask): not cytotoxic; higher = enhanced NF-kB activity
Outline: (§1)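 After 50 nL of library stock was delivered by pin tool to RAW-Dual macrophages (50,000 cells/well, DMEM, 384-well plates), a PRR agonist was added 1 h later and the plates were kept at 37 °C, 5% CO2. Twenty hours later, IRF was read from supernatant by QuantiLuc luminescence and NF-κB by QuantiBlue absorbance at 620 nm. Reporter activity is stated as fold change over agonist-alone wells. Wells with IncuCyte confluency under 70% of agonist controls in both mask sets were counted as cytotoxic.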

RAW-Dual [2] = test: NF-kB SEAP reporter activity, fold change vs agonist alone; higher = enhanced NF-kB activity
Outline: as §1

RAW-Dual [3] = test: NF-kB SEAP reporter activity, fold change vs agonist alone; cytotoxicity flag (confluency mask): cytotoxic (confluency <70% of control); higher = enhanced NF-kB activity
Outline: as §1

[4] = agonist: ODN 1826 (TLR9) 0.5 ug/mL
[5] = agonist: Pam2CSK4 (TLR2/6) 0.1 ug/mL
[6] = agonist: Pam3CSK4 (TLR2/1) 0.1 ug/mL
[7] = library stock concentration (final ~1000-fold dilution): 10 mM, cytotoxicity flag (confluency mask): not cytotoxic, agonist: Imiquimod (TLR7) […]
[8] = library stock concentration (final ~1000-fold dilution): 10 mM, cytotoxicity flag (confluency mask): not cytotoxic, agonist: MPLA (TLR4) […]

CC1CC(=O)c2c(ccc3c2C(=O)c2cccc(O)c2C3=O)C1 (stereo unspecified) (library stock concentration (final ~1000-fold dilution): 10 mM)
NF-kB SEAP reporter activity (RAW-Dual [1]; agonist: LPS (TLR4) 0.1 ug/mL): 1.64
NF-kB SEAP reporter activity (RAW-Dual [1]; [4]): 1.14
NF-kB SEAP reporter activity (RAW-Dual [1]; [5]): 1.09
NF-kB SEAP reporter activity (RAW-Dual [1]; [6]): 0.991

CC1CC(=O)c2c(ccc3c2C(=O)c2cccc(O)c2C3=O)C1 (stereo unspecified)
NF-kB SEAP reporter activity (RAW-Dual [2]; [7]): 1.02
NF-kB SEAP reporter activity (RAW-Dual [2]; [8]): 1.26

CC(NC(=O)C(NC(=O)OCc1ccccc1)C(C)C)C(=O)NC(CC(=O)O)C(=O)CF (stereo unspecified)
NF-kB SEAP reporter activity (RAW-Dual [2]; [7]): 0.964
NF-kB SEAP reporter activity (RAW-Dual [2]; [8]): 0.934

CC(NC(=O)C(NC(=O)OCc1ccccc1)C(C)C)C(=O)NC(CC(=O)O)C(=O)CF (stereo unspecified) (library stock concentration (final ~1000-fold dilution): 10 mM)
NF-kB SEAP reporter activity (RAW-Dual [1]; agonist: LPS (TLR4) 0.1 ug/mL): 1.23
NF-kB SEAP reporter activity (RAW-Dual [1]; [4]): 0.939
NF-kB SEAP reporter activity (RAW-Dual [1]; [5]): 0.948
NF-kB SEAP reporter activity (RAW-Dual [1]; [6]): 1.03

CCCC1CC(C(=O)NC(C(C)Cl)C2OC(SC)C(O)C(O)C2O)N(C)C1.Cl.O (stereo unspecified)
NF-kB SEAP reporter activity (RAW-Dual [2]; [8]): 1.07

CCCC1CC(C(=O)NC(C(C)Cl)C2OC(SC)C(O)C(O)C2O)N(C)C1.Cl.O (stereo unspecified) (library stock concentration (final ~1000-fold dilution): 10 mM)
NF-kB SEAP reporter activity (RAW-Dual [1]; agonist: LPS (TLR4) 0.1 ug/mL): 1.29
NF-kB SEAP reporter activity (RAW-Dual [1]; [4]): 0.918
NF-kB SEAP reporter activity (RAW-Dual [1]; [5]): 0.831
NF-kB SEAP reporter activity (RAW-Dual [1]; [6]): 0.973

O=C(Nc1cccc(Br)c1)c1cccc(S(=O)(=O)N2CCCCCC2)c1
NF-kB SEAP reporter activity (RAW-Dual [2]; [7]): 1.56
NF-kB SEAP reporter activity (RAW-Dual [2]; [8]): 1.26

C/C(=N\NC(=O)c1cccc(S(=O)(=O)N2CCOCC2)c1)c1cc(Cl)ccc1O
NF-kB SEAP reporter activity (RAW-Dual [2]; [7]): 1.53
NF-kB SEAP reporter activity (RAW-Dual [2]; [8]): 1.65

C/C(=N\NC(=O)c1cccc(S(=O)(=O)N2CCOCC2)c1)c1cc(Cl)ccc1O (library stock concentration (final ~1000-fold dilution): 10 mM)
NF-kB SEAP reporter activity (RAW-Dual [1]; agonist: LPS (TLR4) 0.1 ug/mL): 2.6
NF-kB SEAP reporter activity (RAW-Dual [1]; [4]): 1.9
NF-kB SEAP reporter activity (RAW-Dual [1]; [5]): 1.52
NF-kB SEAP reporter activity (RAW-Dual [1]; [6]): 2.48

O=C(Nc1cccc(Br)c1)c1cccc(S(=O)(=O)N2CCCCCC2)c1 (library stock concentration (final ~1000-fold dilution): 10 mM)
NF-kB SEAP reporter activity (RAW-Dual [1]; agonist: LPS (TLR4) 0.1 ug/mL): 0.803
NF-kB SEAP reporter activity (RAW-Dual [1]; [4]): 1.79
NF-kB SEAP reporter activity (RAW-Dual [1]; [5]): 1.02
NF-kB SEAP reporter activity (RAW-Dual [1]; [6]): 0.939

O=C(O)CCn1c2c(c3ccccc31)CC(NS(=O)(=O)c1ccc(F)cc1)CC2 (stereo unspecified) (library stock concentration (final ~1000-fold dilution): 10 mM)
NF-kB SEAP reporter activity (RAW-Dual [1]; agonist: LPS (TLR4) 0.1 ug/mL): 1.07
NF-kB SEAP reporter activity (RAW-Dual [1]; [4]): 0.99
NF-kB SEAP reporter activity (RAW-Dual [1]; [5]): 1.13
NF-kB SEAP reporter activity (RAW-Dual [1]; [6]): 1.07

O=C(O)CCn1c2c(c3ccccc31)CC(NS(=O)(=O)c1ccc(F)cc1)CC2 (stereo unspecified)
NF-kB SEAP reporter activity (RAW-Dual [2]; [8]): 1.07

COc1cc(/C=C/C(=O)O)ccc1O
NF-kB SEAP reporter activity (RAW-Dual [2]; [7]): 0.903
NF-kB SEAP reporter activity (RAW-Dual [2]; [8]): 1.09

COc1ccc(C=Cc2cc(OC)c(OC)c(OC)c2)cc1OP(=O)(O)O
NF-kB SEAP reporter activity (RAW-Dual [2]; library stock concentration (final ~1000-fold dilution): 10 mM water, cytotoxicity flag (confluency mask): cytotoxic (confluency <70% of control), agonist: Imiquimod (TLR7) […]): 1.67
NF-kB SEAP reporter activity (RAW-Dual [2]; library stock concentration (final ~1000-fold dilution): 10 mM water, cytotoxicity flag (confluency mask): cytotoxic (confluency <70% of control), agonist: MPLA (TLR4) […]): 2.09

COc1cc(/C=C/C(=O)O)ccc1O (library stock concentration (final ~1000-fold dilution): 10 mM)
NF-kB SEAP reporter activity (RAW-Dual [1]; agonist: LPS (TLR4) 0.1 ug/mL): 1.16
NF-kB SEAP reporter activity (RAW-Dual [1]; [4]): 1.12
NF-kB SEAP reporter activity (RAW-Dual [1]; [5]): 1.17
NF-kB SEAP reporter activity (RAW-Dual [1]; [6]): 1.04

COc1cc(C=CC(=O)CC(=O)C=Cc2ccc(O)c(OC)c2)ccc1O
NF-kB SEAP reporter activity (RAW-Dual [2]; library stock concentration (final ~1000-fold dilution): 100 mM, cytotoxicity flag (confluency mask): not cytotoxic, agonist: Imiquimod (TLR7) […]): 0.155
NF-kB SEAP reporter activity (RAW-Dual [2]; library stock concentration (final ~1000-fold dilution): 100 mM, cytotoxicity flag (confluency mask): not cytotoxic, agonist: MPLA (TLR4) […]): 0.257

COc1ccc(/C=C/C(=O)O)cc1OC
NF-kB SEAP reporter activity (RAW-Dual [2]; [7]): 0.805
NF-kB SEAP reporter activity (RAW-Dual [2]; [8]): 1.05

COc1ccc(/C=C\c2cc(OC)c(OC)c(OC)c2)cc1O (library stock concentration (final ~1000-fold dilution): 10 mM)
NF-kB SEAP reporter activity (RAW-Dual [1]; agonist: LPS (TLR4) 0.1 ug/mL): 4.68
NF-kB SEAP reporter activity (RAW-Dual [1]; [4]): 2.84
NF-kB SEAP reporter activity (RAW-Dual [1]; [5]): 1.69
NF-kB SEAP reporter activity (RAW-Dual [1]; [6]): 2.62

COc1ccc(/C=C/C(=O)O)cc1OC (library stock concentration (final ~1000-fold dilution): 10 mM)
NF-kB SEAP reporter activity (RAW-Dual [1]; agonist: LPS (TLR4) 0.1 ug/mL): 1.43
NF-kB SEAP reporter activity (RAW-Dual [1]; [4]): 1.15
NF-kB SEAP reporter activity (RAW-Dual [1]; [5]): 1.15
NF-kB SEAP reporter activity (RAW-Dual [1]; [6]): 1.14

COc1ccc(C(=O)C=Cc2cc(OC)c(OC)c(OC)c2)cc1OC
NF-kB SEAP reporter activity (RAW-Dual [2]; library stock concentration (final ~1000-fold dilution): 20 mM, cytotoxicity flag (confluency mask): cytotoxic (confluency <70% of control), agonist: Imiquimod (TLR7) […]): 0.192
NF-kB SEAP reporter activity (RAW-Dual [2]; library stock concentration (final ~1000-fold dilution): 20 mM, cytotoxicity flag (confluency mask): cytotoxic (confluency <70% of control), agonist: MPLA (TLR4) […]): 0.302

COc1ccc(/C=C\c2cc(OC)c(OC)c(OC)c2)cc1O
NF-kB SEAP reporter activity (RAW-Dual [2]; [7]): 1.63
NF-kB SEAP reporter activity (RAW-Dual [2]; [8]): 2.07

COc1ccc(C(=O)C=Cc2cc(OC)c(OC)c(OC)c2)cc1OC (library stock concentration (final ~1000-fold dilution): 20 mM)
NF-kB SEAP reporter activity (RAW-Dual [3]; agonist: LPS (TLR4) 0.1 ug/mL): 0.326
NF-kB SEAP reporter activity (RAW-Dual [3]; [4]): 0.215
NF-kB SEAP reporter activity (RAW-Dual [3]; [5]): 0.0975
NF-kB SEAP reporter activity (RAW-Dual [3]; [6]): 0.176

COc1cc(C=CC(=O)CC(=O)C=Cc2ccc(O)c(OC)c2)ccc1O (library stock concentration (final ~1000-fold dilution): 100 mM)
NF-kB SEAP reporter activity (RAW-Dual [1]; agonist: LPS (TLR4) 0.1 ug/mL): 0.303
NF-kB SEAP reporter activity (RAW-Dual [1]; [4]): 0.197
NF-kB SEAP reporter activity (RAW-Dual [1]; [5]): 0.13
NF-kB SEAP reporter activity (RAW-Dual [1]; [6]): 0.242
